Assay results: PubChem BioAssay (NCI)
Compounds without any hit were thinned out: in the full panel of roughly 83,000, 20% have a hit.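 Plates (96-well) were seeded with cells, treated with compound at one concentration, and incubated for 48 hours before percent growth was determined.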 Values without a mark were called inactive. Active and inactive are the calls of the source. The calls were made as follows: active = growth percent below 10; inactive = the rest.

Assays:
Assay in all cases: NCI-60 one-dose screen, 48 h (100 = growth as untreated, 0 = no growth, -100 = all killed)
Details in all cases: 10 µM unless noted
DU-145 prostate = test system: DU-145 prostate
K-562 leukemia = test system: K-562 leukemia
MALME-3M melanoma = test system: MALME-3M melanoma
MDA-MB-231 breast = test system: MDA-MB-231 breast
RXF 393 renal = test system: RXF 393 renal
SF-268 CNS = test system: SF-268 CNS
SF-539 CNS = test system: SF-539 CNS
UACC-257 melanoma = test system: UACC-257 melanoma
M14 melanoma = test system: M14 melanoma
HCT-15 colon = test system: HCT-15 colon
HT29 colon = test system: HT29 colon
SNB-75 CNS = test system: SNB-75 CNS
SNB-19 CNS = test system: SNB-19 CNS
U251 CNS = test system: U251 CNS
PC-3 prostate = test system: PC-3 prostate
SK-MEL-5 melanoma = test system: SK-MEL-5 melanoma
UACC-62 melanoma = test system: UACC-62 melanoma
LOX IMVI melanoma = test system: LOX IMVI melanoma
SK-MEL-28 melanoma = test system: SK-MEL-28 melanoma

Compound | growth (DU-145 prostate) | growth (K-562 leukemia) | growth (MALME-3M melanoma) | growth (MDA-MB-231 breast) | growth (RXF 393 renal) | growth (SF-268 CNS) | growth (SF-539 CNS) | growth (UACC-257 melanoma) | growth (M14 melanoma) | growth (HCT-15 colon) | growth (HT29 colon) | growth (SNB-75 CNS) | growth (SNB-19 CNS) | growth (U251 CNS) | growth (PC-3 prostate) | growth (SK-MEL-5 melanoma) | growth (UACC-62 melanoma) | growth (LOX IMVI melanoma) | growth (SK-MEL-28 melanoma)
CCCCNCC(O)c1cc(-c2ccc(C(F)(F)F)cc2)nc(-c2ccc(C(F)(F)F)cc2)c1 (stereo unspecified) | 6.08% (active) | -59.5% (active) | -41.6% (active) | -71.9% (active) | -94.4% (active) | -86% (active) | -74.9% (active) | -70.3% (active) | -79.7% (active) | -64.7% (active) | -77% (active) | -85% (active) | -77.1% (active) | -92.1% (active) | -81.1% (active) | -24.2% (active) | -83.4% (active) | -67.2% (active) | -85.3% (active)
O=C(NO)c1ccc(NCc2csc3ccccc23)cc1 | 54.3% | 62% | 60.8% | 60.9% | 71.2% | 68.8% | 70.3% | 70.2% | 59.4% | 39% | 79.2% | 56% | 69.5% | 57.4% | 52.4% | 74.4% | 57.8% | 71.6% | 91.2%
CCOC(=O)C(Nc1ccccc1)C(=O)OCC | 122% | 92.4% | 93.2% | 105% | 114% | 122% | 111% | 112% | 103% | 98.9% | 106% | 85% | 105% | 109% | 88.1% | 102% | 104% | 93.5% | 111%
CCCCCCCCCCCCCCC(C(=O)OCC)C(=O)OCC | 110% | 121% | 92.8% | 101% | 113% | 110% | 105% | 106% | 108% | 99.5% | 115% | 94.7% | 102% | 104% | 108% | 99.3% | 101% | 119% | 102%
CCOC(=O)c1ccc(N(CCC(=O)O)C(C)=O)cc1 | 122% | 103% | 99.8% | 110% | 106% | 119% | 107% | 98.2% | 105% | 103% | 97.4% | 94.7% | 106% | 102% | 90% | 102% | 99.4% | 105% | 103%
O=c1c2sc3ncc(Cl)cc3c2nnn1-c1cccc(Cl)c1 | 65.3% | 68.1% | 75.3% | 110% | 96.2% | 66.1% | 82.1% | 112% | 85.1% | 87.5% | 75.9% | 70.1% | 98.2% | 59.9% | 82.7% | 96.3% | 96.8% | 52.9% | 90.5%
Cn1c(=O)c2c3c(oc2c2ccccc21)C(=O)c1ccccc1C3=O | 91% | 68.8% | 113% | 11.5% | 101% | 95.3% | 97.2% | 106% | 85.6% | 85% | 73.7% | 64.4% | 93.3% | 90.2% | 64.4% | 76.9% | 77% | 76.6% | 112%
N=C(N)c1ccc(-c2ccc(-c3cc(Cl)cc(Cl)c3)o2)nc1 | -91.9% (active) | -65.6% (active) | -58.9% (active) | -77.3% (active) | 67% | -67.1% (active) | -90.9% (active) | -81.1% (active) | -76.4% (active) | -67.1% (active) | -81.7% (active) | -90.7% (active) | -75.6% (active) | -88.3% (active) | -29.7% (active) | 34.7% | -86.2% (active) | -86.7% (active) | -79.2% (active)
C#CC[C@@H]1C[C@]2(C)[C@H]3CC=C4[C@H]5CC(C)(C)CC[C@]5(C(=O)NCCCCN)CC[C@@]4(C)[C@]3(C)CC[C@H]2C(C)(C)[C@H]1OC(C)=O | -47.9% (active) | -30% (active) | 85% | -58.6% (active) | -43.3% (active) | 89.4% | 86.9% | 111% | 2.23% (active) | 8.51% (active) | 5.83% (active) | -79.9% (active) | 6.48% (active) | -77.9% (active) | 27% | 93.9% | 106% | -70.2% (active) | 102%
